Source: PubChem BioAssay
An excerpt weighted towards active compounds, which were near 6.4% of everything screened.
Luc counter: blocks Kinase-Glo luciferase, a counter-screen artifact; actives 0.28% (n = 200,000); Potency, µM (highest dose often 38.3 µM), for the others: top-dose activity change, negative = inhibition, hits mostly inhibitors; Q27757; Kinase-Glo luciferase, ATP luminescence, 8 min; further: nearly all actives have a fitted effect of over 60% in size
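Kinase-Glo luciferase light output from ATP and luciferin was measured with 10 uM ATP, within the enzyme's linear range. Buffer: 50 mM imidazole pH 7.2, 50 mM KCl, 7 mM MgCl2, 0.01% Tween 20, 0.05% BSA; luminescence read after 8 min at ambient temperature.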
VP16 counter: counter-screen for ROR gamma inhibitors: Gal4-VP16 reporter; Drosophila S2 Gal4-VP16 UAS-luciferase, luminescence, 20 h; AID 2546; Potency, µM (series often up to 53.6 µM), for inactives: top-dose activity, negative = inhibition, usual class: inhibitors; actives 3.5% (n = 310,000);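 further: Gal4-VP16 expression switched on by copper sulfate through the metallothionein promoter; nearly all actives have a fitted effect of over 50% in size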
RORg inh: inhibitors of mouse ROR gamma transcriptional activity; P51450; Drosophila S2 Gal4-RORgamma UAS-luciferase reporter, 20 h; AID 2551; actives 5.4% (n = 310,000); Potency, µM (top dose mostly 53.6 µM), without a hit: at the highest dose activity change, negative = inhibition, usual class: inhibitors; further: nearly all actives have a fitted effect of over 60% in size
Target sequence (P51450 whole entry, looked up, the tested form may be a part): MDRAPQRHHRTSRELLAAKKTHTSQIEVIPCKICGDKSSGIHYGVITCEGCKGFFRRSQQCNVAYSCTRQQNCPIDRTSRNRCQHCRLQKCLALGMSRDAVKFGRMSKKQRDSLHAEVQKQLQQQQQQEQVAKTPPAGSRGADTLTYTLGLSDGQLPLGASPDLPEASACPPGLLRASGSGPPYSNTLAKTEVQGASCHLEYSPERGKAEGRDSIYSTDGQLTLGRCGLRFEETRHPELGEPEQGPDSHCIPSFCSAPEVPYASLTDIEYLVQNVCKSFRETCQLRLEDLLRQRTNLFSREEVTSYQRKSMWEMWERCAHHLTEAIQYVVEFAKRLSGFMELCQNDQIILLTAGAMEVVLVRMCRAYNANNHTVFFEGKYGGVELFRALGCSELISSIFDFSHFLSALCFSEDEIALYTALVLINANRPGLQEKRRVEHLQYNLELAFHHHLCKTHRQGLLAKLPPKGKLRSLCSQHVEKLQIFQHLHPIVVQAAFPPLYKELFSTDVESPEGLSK
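In this cell-based reporter format, copper sulfate (700 uM final) drives Gal4–ROR gamma fusion expression from a metallothionein promoter in Drosophila Schneider cells; compounds preincubated 1 hr, reporter read after 20 hr at ambient temperature.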
* = called active by the depositor; [ ] = dose if it differs, or a comment. The call rests on the fitted dose curve; in most records, active means well fitted curve in the direction sought with a large enough effect; inconclusive means small, poorly fitted or top-dose-only effect, or another doubt; inactive means no such curve, though single readings can be large; an effect the other way counts as inactive or inconclusive. On the % scale 0 is the no-effect control and ±100 the full control effect; potency means the concentration at half of the fitted maximal effect.

COc1ccc(S(=O)(=O)n2nc(C)cc2C)cc1OC was read as VP16 counter 16.8% and RORg inh -44.1%.
`COc1ccc(CNC(=O)CCN2C(=S)NC(C)(C)CC2C)cc1` (configuration not stated) gave Luc counter 1.1%, VP16 counter 12.8% and RORg inh inconclusive.
`COc1ccc(/C=C(\C#N)C(=O)Nc2ccccn2)cc1` gave VP16 counter 21.1% and RORg inh 24.7%.
Screening Cc1[nH]cnc1C(=O)N/N=C/c1c(Cl)cccc1Cl returned VP16 counter -5.8% and RORg inh -20.4%.
For CCOC(=O)c1nnsc1-c1ccc(-c2snnc2C(=O)OCC)cc1 the results were VP16 counter -1.8% and RORg inh 6.5%.
CCc1ccc(N/C(SCc2cccc(F)c2)=C(/C#N)C(=O)NCc2ccco2)cc1 was read as Luc counter -1.6%, VP16 counter 6.31µM* and RORg inh 1.58µM*.
`CCCc1cc(C(=O)NNC(=S)Nc2cccc(C)c2)cs1` gave Luc counter -3.9%, VP16 counter inconclusive and RORg inh 2.24µM*.
For CC(C)CC(=O)N=Nc1c(O)[nH]c2ccccc12 the results were Luc counter 2.8%, VP16 counter 27.1% and RORg inh 7.3%.
Oc1c(Br)cc(Br)cc1CNc1cccc2cccnc12 was read as VP16 counter 8.91µM* and RORg inh 14.1µM*.
For COCCN(C(=O)CNC(=O)c1cccs1)C(C(=O)NC(C)(C)C)c1ccccc1 (configuration not stated) the results were Luc counter 1.3%, VP16 counter 2.1% and RORg inh 21.2%.
Nc1nc2c(c(=O)[nH]1)C(c1cccc3ccccc13)C1=C(N2)c2ccccc2C1=O (configuration not stated) was read as Luc counter -2.0%, VP16 counter 3.6% and RORg inh 3.3%.
COc1cc2c3nnc(-c4ccccc4)c-3cn(Cc3ccc(F)cc3)c2cc1OC was read as Luc counter 1.5%, VP16 counter -12.9% and RORg inh -30.5%.
For O=C(O)c1ccc(N/N=C/c2ccc3c(c2)OCO3)cc1 the results were Luc counter 3.98µM*, VP16 counter -3.3% and RORg inh 15.0%.
`NC1=CC(=O)c2cccc3cccc1c23` gave Luc counter -6.1%, VP16 counter 22.4µM* and RORg inh 11.2µM*.
Screening NS(=O)(=O)c1ccc(NC(=S)N2CCN(Cc3ccc4c(c3)OCO4)CC2)cc1 returned Luc counter 0.3%, VP16 counter -14.4% and RORg inh inconclusive.
`COc1ccc(-n2cnc3cc([N+](=O)[O-])ccc32)cc1` gave Luc counter 0.6%, VP16 counter 26.1% and RORg inh 11.9%.
Screening COc1ccc(Cl)cc1NC(=S)NCCC(c1ccccc1)c1ccccc1 returned Luc counter 2.7%, VP16 counter 4.47µM* and RORg inh 7.08µM*.
Screening CC(C)COCC(O)CCC(=O)NNC(=S)Nc1ccccc1 (configuration not stated) returned Luc counter -0.4%, VP16 counter 1µM* and RORg inh -35.4%[10 µM].
For Cc1ccc(N(C(=O)c2ccc(S(=O)(=O)N3CCCC3)cc2)C2C=CS(=O)(=O)C2)cc1 (configuration not stated) the results were VP16 counter 4.9% and RORg inh 20.7%.
`O=C(NC(=S)Nc1ccccc1)c1csnn1` gave Luc counter 0.1%, VP16 counter inconclusive and RORg inh 5.62µM*.
`Cc1cccc(CSc2nc3c(cc2C#N)CCC3)c1` gave Luc counter 3.6%, VP16 counter 3.1% and RORg inh inconclusive.
`CC1=C(C)C(=O)C(N2CCOCC2)=CC1=O` gave Luc counter -12.3%, VP16 counter inconclusive and RORg inh 22.4µM*.
For O=C(c1ccc(F)cc1)C1CCN(S(=O)(=O)c2ccccc2)CC1 the results were Luc counter -0.8%, VP16 counter -8.5% and RORg inh 11.2%.
For C[C@H]1CCC(=O)N([C@H](CN=[N+]=[N-])Cc2ccccc2)CC1 the results were VP16 counter -6.4% and RORg inh -4.6%.
CCNC(=S)N=Nc1c(O)[nH]c2ccc(C(C)C)cc12 was read as Luc counter -2.2%, VP16 counter 7.08µM* and RORg inh 2.82µM*.
`COc1ccc([N+](=O)[O-])cc1NC(=O)COC(=O)c1ccc(O)cc1` gave VP16 counter -1.1% and RORg inh 1.0%.
`CSCC[C@H](N)C(=O)NCC1CCC(C(=O)Nc2ccc3c(c2)OCO3)CC1` (some centres not stated) gave VP16 counter -8.9% and RORg inh -19.1%.
Screening COc1ccc(Oc2cn[nH]c2-c2ccc(OCC(=O)NN)cc2O)cc1 returned VP16 counter -0.5% and RORg inh -14.6%.
Screening O=C(NNC(=O)c1ccccc1[N+](=O)[O-])c1ccc(NS(=O)(=O)c2cccs2)cc1 returned VP16 counter 4.6% and RORg inh -29.3%.
Screening CC(=O)N[C@H](Cc1c[nH]c2ccccc12)C(N)=O returned Luc counter -7.8%, VP16 counter 6.4% and RORg inh 21.5%.
For N#CCCN(Cc1ccccc1)C(=O)c1cccs1 the results were VP16 counter 2.3% and RORg inh 10.3%.
For Cc1ccc(N2CCOCC2)c2c1C(=O)c1ccccc1C2=O the results were Luc counter inconclusive, VP16 counter -17.7% and RORg inh -6.7%.
Screening COc1ccc(-c2nc3n(c2C)Cc2ccccc2-3)cc1 returned VP16 counter -13.1% and RORg inh 11.2µM*.
`O=C(Nc1cc(S(=O)(=O)N2CCCCC2)ccc1O)c1ccccc1NS(=O)(=O)c1ccc(F)cc1` gave Luc counter 4.2%, VP16 counter 3.7% and RORg inh 40.1%.
CCOc1ccc(NC(=S)NCc2ccc3[nH]c(C)cc3c2)cc1 was read as Luc counter 1.7%, VP16 counter 10µM* and RORg inh 2.51µM*.
Screening Cc1cc(O)cc(O)c1C(=O)OC1(C)C(=O)C=C2C=C(/C=C/CO)OC=C2C1=O (configuration not stated) returned Luc counter -1.3%, VP16 counter -11.7% and RORg inh -18.0%.
For O=C1c2ccccc2C(=O)C1c1ccccn1 the results were VP16 counter -19.9% and RORg inh inconclusive.
Screening CC[C@H](C(=O)[C@H](C)[C@H](O)[C@H](C)CCc1ccc(C)c(O)c1C(=O)O)[C@H]1O[C@](CC)([C@@H]2CC[C@@](O)(CC)[C@H](C)O2)C[C@H]1C returned Luc counter 2.6%[17.1 µM], VP16 counter 6.31µM* and RORg inh inconclusive.
c1ccc2c(c1)OCCc1c-2[nH]c2ccccc12 was read as VP16 counter -2.5% and RORg inh -19.8%.
For O=C(CCc1nnc2ccc(NCc3ccco3)nn12)Nc1ccc(F)cc1F the results were VP16 counter -10.9% and RORg inh 9.3%.
